Experimental findings from PubChem BioAssay are described below.

Activity calls are given as the source filed them.

The subject of assay [1] is XIP peptide (Xip251-270) binding. Kind of assay: XIP fragment 251-270 binding compounds – biochemical, small-molecule microarray, fluorescence 635/667 nm, 0.1 µg/mL protein, primary screen (AID 1182). As to conditions: fluorescent protein binding, 635 nm, higher = more signal, called active from +8 up or from −8 down.
The test system of another assay is XIP peptide (Xip251-270). The experiment in a line: compounds binding XIP fragment 251-270 – biochemical, small-molecule microarray, fluorescence 635/667 nm, 0.5 µg/mL protein, primary screen (AID 1183). As to conditions: fluorescence 635 nm, higher = more signal.
Assay [2] is described as follows: blood-stage malaria parasite viability loss – strain 3D7, DAPI fluorescence, 100 nL, primary screen (AID 1184).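 Further: parasites grown inside human red blood cells in medium with human serum.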 As to conditions: P. falciparum 3D7 growth, 3 d, higher = more signal.
Assay [3] concerns the target Homeobox protein Hox-A13 (Mus musculus) (UniProt Q62424). The experiment in a line: disruptors of Hoxa13 oligonucleotide interaction – biochemical, fluorescence polarization, labeled oligonucleotide, primary screen (AID 1185). The note with it: Hoxa13:DNA binding, 15 min, higher = more signal, called active from +8 up or from −8 down. (Polarisation of emitted light reports the rotation of a fluorescent probe.)

Homeobox protein Hox-A13 (Mus musculus), sequence (Q62424 whole entry, looked up): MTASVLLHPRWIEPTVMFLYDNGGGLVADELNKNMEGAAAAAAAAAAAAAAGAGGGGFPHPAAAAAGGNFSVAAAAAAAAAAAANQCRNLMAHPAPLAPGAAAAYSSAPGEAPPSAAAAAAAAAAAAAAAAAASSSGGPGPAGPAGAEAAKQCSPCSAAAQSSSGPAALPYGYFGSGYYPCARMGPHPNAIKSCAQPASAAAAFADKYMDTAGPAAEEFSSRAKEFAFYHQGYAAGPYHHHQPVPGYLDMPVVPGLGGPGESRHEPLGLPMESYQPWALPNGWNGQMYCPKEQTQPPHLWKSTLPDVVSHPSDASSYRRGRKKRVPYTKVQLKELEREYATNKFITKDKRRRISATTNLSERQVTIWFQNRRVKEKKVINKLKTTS

As to `CCOC(=O)[C@H](Cc1ccccc1)NC(=O)CCC1CC(OC(=O)NCc2cccc3ccccc23)CC2(CCCC(COC(=O)NCCOc3ccccc3)O2)O1` (some centres undefined), the composite z-score in assay [1] was -0.0988 (inactive); in the assay on XIP peptide (Xip251-270), 0.512. Besides, the z-score is -1.86 in assay [2] and -2.04 (inactive) in assay [3].
For `CCOC(=O)NN=C1C[C@@H](O)[C@@H](O)[C@@H]2[C@@H]3C(=O)N(C[C@@H]4CCCO4)C(=O)[C@@H]3CC[C@H]12` the same measures were 0.0272 (inactive), 0.0356, 0.379 and 0.0129 (inactive).
As for `O=C1C=C[C@@H](O)[C@@H]2[C@@H]3C(=O)N(C4CCCCC4)C(=O)[C@@H]3CC[C@@H]12`, the composite z-score was 0.386 (inactive) in assay [1] and 0.178 with XIP peptide (Xip251-270). Further, the values for the z-score in assay [2] and in assay [3] were 0.307 and -0.431 (inactive), respectively.
For `COC(=O)[C@H](C)NC(=O)CCC1CC(OC(=O)NCc2ccc3c(c2)OCO3)CC2(CCCC(COC(=O)NCCCN3CCCC3=O)O2)O1` (some centres undefined) the same measures were 0.045 (inactive), 0.612, -1.84 and -5.61 (inactive).
For `COC(=O)[C@H](C)NC(=O)CCC1CC(OC(=O)NCc2cccc3ccccc23)CC2(CCCC(COC(=O)NCCC(C)C)O2)O1` (some centres undefined) the same measures were -0.477 (inactive), 0.468, -1.57 and -5.31 (inactive).
For `O=C1C[C@H](c2ccccc2)[C@H](c2ccc(Br)cc2)O1` the same measures were -0.112 (inactive), -0.0581, 0.467 and -0.403 (inactive).
Consider `COC(=O)C(C(=O)OC)C1CCCC(=O)C1` (centres undefined), for which the composite z-score in assay [1] was -0.0977 (inactive); in the assay on XIP peptide (Xip251-270), 0.237. For the same compound, the z-score in assay [2] is -0.468; in assay [3], -0.243 (inactive).
For `CC[C@@H](c1ccccc1)n1c(=O)n2n(c1=O)[C@H]1[C@H](O)[C@@H]3O[C@@H]3C(=NOCc3ccccc3)[C@H]1CC2` the same measures were 0.265 (inactive), 0.539, -1.81 and -4.2 (inactive).
For `C[C@@H]1CC[C@H]2C(=O)OC(CN3C(=O)c4ccccc4C3=O)CN2[C@H]1c1ccc(Br)cc1` (some centres undefined), the composite z-score is -0.212 (inactive) in assay [1] and 0.338 in the assay on XIP peptide (Xip251-270). The z-score in assay [2] is 0.49; in assay [3], -0.956 (inactive).
For `CC(CCN1CCCCc2nc(C)c(C)cc21)=NOC[C@@H](O)[C@H]1O[C@@H]2OC(C)(C)O[C@@H]2[C@H]1O` the same measures were -0.398 (inactive), 0.698, 0.027 and -1.75 (inactive).
Take `COc1cccc([C@H](O)Cn2cc(-c3ccc(CON=C(C)C)cc3)nn2)c1`: the composite z-score in assay [1] was 0.218 (inactive); in the assay with XIP peptide (Xip251-270), -0.851. In addition, the z-score was -1.11 in assay [2] and -4.2 (inactive) in assay [3].
For `C[C@@H]1CC[C@@H](C(=O)O)N[C@H]1c1cccc(N2CCOCC2)c1` the same measures were -0.315 (inactive), -0.135, 0.818 and 0.167 (inactive).
For `CCOC(=O)[C@H](CC(C)C)NC(=O)CCC1CC(OC(=O)NCCc2ccc(F)cc2)CC2(CCCC(COC(=O)NCc3cccc(C(F)(F)F)c3)O2)O1` (some centres undefined) the same measures were -0.0296 (inactive), 0.575, -0.748 and -6.52 (inactive).
For `CC(=O)OC[C@H]1O[C@H](CC=NO[C@H](C)c2cn([C@@H]3COC[C@H]3O)nn2)C=C[C@@H]1OC(C)=O` the same measures were -0.205 (inactive), 0.644, -0.0896 and 0.928 (inactive).
`COC(=O)[C@H](C)NC(=O)CCC1CC(OC(=O)NCCc2ccc(F)cc2)CC2(CCCC(COC(=O)NCCOc3ccccc3)O2)O1` (some centres undefined): the results for the composite z-score (in assay [1]; with XIP peptide (Xip251-270)) were 2.99 (inactive) and 0.536, respectively. Moreover, the z-score in assay [2] is -1.84; in assay [3], -1.1 (inactive).
For `C[C@H]1CC[C@@H](C(=O)O)N[C@@H]1c1ccc(C#Cc2ccccc2)cc1` the same measures were -0.125 (inactive), 0.601, -1.61 and -2.16 (inactive).
For `CC(CCN1CCc2nc(-c3ccccc3)c(-c3ccccc3)cc2C1)=NO[C@@H](C)c1cc(-c2c(C)cc(C)cc2C)no1` the same measures were 1.27 (inactive), 0.416, -1.31 and 0.713 (inactive).
For `COC(=O)[C@@H]1CC[C@H](C)[C@@H](c2ccc(Br)cc2)N1C(=O)C(F)(F)F` the same measures were 0.0945 (inactive), -0.635, -0.541 and -0.733 (inactive).
Regarding `CC(CCN1CCCc2nc(C)c(C)cc21)=NOC[C@@H](C)[C@H](OCc1ccccc1)C(C)C`, the composite z-score in assay [1] was -0.563 (inactive); in the assay with XIP peptide (Xip251-270) it was 0.548. Moreover, the z-score in assay [2] is -0.342; in assay [3], -3.09 (inactive).
On to `COc1cccc([C@H]2Oc3ccc(OC)cc3C(=NOCC[C@@H]3C=C[C@H](OC(C)=O)[C@@H](COC(C)=O)O3)[C@@H]2O)c1`, for which the composite z-score is 0.451 (inactive) in assay [1] and 0.206 in the assay on XIP peptide (Xip251-270). Also, the z-score in assay [2] is 0.956; in assay [3], -5.39 (inactive).
For `COC(=O)[C@@H]1CC[C@H](C)[C@@H](c2ccc(C)cc2)N1C(=O)c1ccc(C=NO[C@@H](C)c2cc(-c3c(C)cc(C)cc3C)no2)cc1` the same measures were -0.274 (inactive), 0.511, -0.225 and 0.492 (inactive).
